The values that follow come from PubChem BioAssay.

Each structure is given as a SMILES string. Values without a mark were called inactive. Activity calls are given as the source filed them.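 How the source made its calls: active means mean inhibition above 46.68%, the untreated control wells mean plus 3 SD; inactive means the rest.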

In the assay the target is Nuclear receptor coactivator 1 (Homo sapiens) (UniProt Q15788). As to the kind of experiment: NCOA1 GAL4-fusion reporter inhibition – cell-based, luminescence, quadruplicate, confirmation (AID 588820).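 Further: 0% = DMSO wells and 100% = gossypol 36 µM treated wells.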 To be noted: HEK293 GAL4-SRC1 luciferase reporter, at 3.6 µM, active compounds read high. A general note: In a reporter assay the amount or activity of a reporter protein is the signal.
Chain of Nuclear receptor coactivator 1 (Homo sapiens) (Q15788 whole entry, looked up, the tested form may be a part): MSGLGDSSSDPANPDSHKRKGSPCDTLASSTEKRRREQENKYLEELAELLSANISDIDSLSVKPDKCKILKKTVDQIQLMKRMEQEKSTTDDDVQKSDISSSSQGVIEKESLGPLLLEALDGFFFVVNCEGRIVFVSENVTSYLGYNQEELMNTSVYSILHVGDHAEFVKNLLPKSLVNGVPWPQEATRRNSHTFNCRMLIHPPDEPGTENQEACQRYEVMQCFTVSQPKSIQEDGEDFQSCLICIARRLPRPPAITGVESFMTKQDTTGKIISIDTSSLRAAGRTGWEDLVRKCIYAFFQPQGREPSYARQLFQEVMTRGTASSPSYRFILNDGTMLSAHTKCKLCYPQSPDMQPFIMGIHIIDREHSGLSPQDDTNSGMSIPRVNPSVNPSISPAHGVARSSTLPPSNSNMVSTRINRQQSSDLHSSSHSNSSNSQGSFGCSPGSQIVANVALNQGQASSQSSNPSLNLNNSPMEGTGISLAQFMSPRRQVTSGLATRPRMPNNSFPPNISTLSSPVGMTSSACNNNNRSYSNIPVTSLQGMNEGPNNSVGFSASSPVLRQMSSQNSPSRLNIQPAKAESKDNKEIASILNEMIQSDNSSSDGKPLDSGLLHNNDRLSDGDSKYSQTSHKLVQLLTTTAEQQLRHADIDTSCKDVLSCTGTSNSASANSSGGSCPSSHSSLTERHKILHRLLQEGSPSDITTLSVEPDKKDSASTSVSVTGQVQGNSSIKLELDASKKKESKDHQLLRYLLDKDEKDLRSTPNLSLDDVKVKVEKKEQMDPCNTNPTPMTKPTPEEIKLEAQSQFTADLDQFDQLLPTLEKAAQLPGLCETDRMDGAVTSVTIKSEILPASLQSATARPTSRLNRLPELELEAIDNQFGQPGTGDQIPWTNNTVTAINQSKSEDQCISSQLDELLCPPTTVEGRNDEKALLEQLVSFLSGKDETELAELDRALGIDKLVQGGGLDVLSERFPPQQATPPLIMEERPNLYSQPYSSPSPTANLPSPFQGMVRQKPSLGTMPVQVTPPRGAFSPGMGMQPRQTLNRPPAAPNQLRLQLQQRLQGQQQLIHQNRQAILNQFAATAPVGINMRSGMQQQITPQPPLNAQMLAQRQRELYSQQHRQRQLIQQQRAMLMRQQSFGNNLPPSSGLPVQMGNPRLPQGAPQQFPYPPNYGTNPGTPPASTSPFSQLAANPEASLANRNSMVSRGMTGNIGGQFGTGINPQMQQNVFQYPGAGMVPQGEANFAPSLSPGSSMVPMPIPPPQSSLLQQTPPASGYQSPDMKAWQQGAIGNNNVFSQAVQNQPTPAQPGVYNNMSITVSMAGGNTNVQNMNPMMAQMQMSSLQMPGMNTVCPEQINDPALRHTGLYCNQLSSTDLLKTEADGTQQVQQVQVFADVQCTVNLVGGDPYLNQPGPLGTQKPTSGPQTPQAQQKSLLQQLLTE
In general, inhibition refers to the drop in the measured response relative to a control, in per cent. Take `Cc1cc(C(=O)COC(=O)c2ccccc2Br)c(C)n1CC1CCCO1` (stereo not given): the inhibition is 60.3% (active).

Turning to `CC1CCc2nc(N)c(C#N)c(-c3cccnc3)c2C1` (stereo not given), the inhibition is 68.7% (active).

Turning to `O=C(CCl)N(c1ccccc1)C1CCS(=O)(=O)C1` (stereo not given), the inhibition is 22.3%.

As to `CC(=O)OC[C@]12CC[C@H]3[C@@](C)(CC[C@H]4C(C)(C)CCC[C@]34C)[C@@H]1CC(C1=CC(=O)OC1O)O2` (stereo not given in full), the inhibition is -93.3%.

For `CC1CCCN(c2ncnc3c2cnn3-c2ccc(Cl)cc2)C1` (stereo not given), the inhibition was 74.4% (active).

With `Cc1ccc(/C=C2\SC(=S)N(CCCC(=O)Nc3ccccn3)C2=O)cc1`, the inhibition is 55.7% (active).

For `COc1ccc(-n2ncc3c(N(C)C4CCCCC4)ncnc32)cc1`, the inhibition was 37.6%.

For the molecule `c1csc(CNc2ccc3c(c2)OCCO3)c1`, the inhibition was -25.5%.

With `Cc1cc(C(=O)COC(=O)c2ccccc2O)c(C)n1Cc1cccs1`, the inhibition is 71.1% (active).

For `COc1ccccc1-c1nnc(Sc2nc([N+](=O)[O-])nn2C)o1`, the inhibition was 18.7%.

For the molecule `Nc1ccc(-c2cc3ccccc3oc2=O)cc1`, the inhibition was 45%.

As for `OCC1OC(n2ccc3c2ncn2ncnc32)C(O)C1O` (stereo not given), the inhibition was 55.1% (active).

For the molecule `COc1ccc2cc3c(N)nn(C(=O)c4ccccc4[N+](=O)[O-])c3nc2c1`, the inhibition was 64.8% (active).

With `O=C(CC1CS(=O)(=O)CC1CC(=O)Nc1ccc2c(c1)OCCO2)Nc1ccc2c(c1)OCCO2` (stereo not given), the inhibition is -14.1%.

On to `CC1CCC(C(C)C)C(OC(=O)Cn2c(-c3ccc(F)cc3)[n+](C)c3ccccc32)C1` (stereo not given), for which the inhibition was 25.4%.

In the case of `CC(C)Nc1ncnc2ccc(Br)cc12`, the inhibition is 65.3% (active).

For `Nc1cc2ccncc2c2ccccc12`, the inhibition was 68.9% (active).

On to `Cc1ccc2oc(/N=C(\N)NC(=O)C(C)(C)C)nc2c1`, for which the inhibition is 65.2% (active).

In the case of `COC1=CC(=O)c2c(ccc3ncnc(N)c23)C1=O`, the inhibition is -4.46%.

With `CC(C)(C)C(=O)/C(=C/c1ccncc1)n1cncn1`, the inhibition is 59.9% (active).

`O=c1c2ccccc2oc2cc(C#CC3(O)CCCCC3)ccc12`: the inhibition is -2.8%.

With `Cc1cc(C(=O)CN2C(=O)c3ccccc3S2(=O)=O)c(C)n1CC1CCCO1` (stereo not given), the inhibition is 77.7% (active).

Consider `CC(C)(C)OC(=O)NCCCCCc1cn([C@@H](CO)C(=O)NCCCCCCCCCCC(=O)N2CCN(C(=O)OC(C)(C)C)CC2)nn1`, for which the inhibition was 0.34%.

With `Clc1ccc(-n2ncc3c(N4CCCCCC4)ncnc32)cc1`, the inhibition was 52.9% (active).

Consider `CC(=O)NC(c1ccc(C(C)C)cc1)c1ccc2cccnc2c1O` (stereo not given), for which the inhibition was 65.9% (active).

With `Cc1ccc(C(=O)N/N=C/c2c(O)ccc3ccccc23)cn1`, the inhibition was 58.7% (active).

`CCOc1cc(CNc2ccc3c(c2)OCCO3)cc(Br)c1OC`: the inhibition is -15.9%.

Turning to `COc1cccc(-c2nnc3n2N=C(C(C)(C)C)CS3)c1`, the inhibition is 72.3% (active).

As to `Cc1ccc(C(=O)N/N=C/c2ccc([N+](=O)[O-])s2)cc1`, the inhibition was 33.7%.

With `C=C1C(=O)C2=CC1CCC(=O)C1(C)CCC(OC(C)=O)C(C)(C)C1CC2O` (stereo not given), the inhibition was 8.46%.

As for `COc1cccc(N2CCN(c3ncnc4c3cnn4-c3ccc(C)cc3C)CC2)c1`, the inhibition is 54.6% (active).

Consider `COc1cc(NC(=O)COc2cc(O)c3c(c2)OC(C)(C)CC3=O)cc(OC)c1OC`, for which the inhibition is -14.2%.

Regarding `Cc1ccc(Nc2nc(N)nc(CCl)n2)c(C)c1`, the inhibition was 38.6%.

As to `CC(C)(C)NCC(=Cc1ccccc1)C(=O)c1ccccc1`, the inhibition is -38.5%.

Turning to `CCCNC1=C(N(C(C)=O)c2cccc(F)c2)C(=O)c2ccccc2C1=O`, the inhibition was 58.6% (active).

Turning to `CCOC(=O)c1ccc(NC(=O)c2ccc(C)c(S(=O)(=O)N3CCOCC3)c2)cc1`, the inhibition is 3.47%.

As for `NC(=S)NN=Cc1nccc2c(C(F)(F)C(F)(F)C(F)(F)F)cccc12`, the inhibition is 85.5% (active).

Take `COC1=CC(=O)c2nc(Cl)ccc2C1=O`: the inhibition is -9.24%.

Consider `COc1cccc2c1C(=O)c1c(O)c3c(c(O)c1C2=O)CC(O)(C(C)=O)CC3OC1CC(N(C)C)C(O)C(C)O1` (stereo not given), for which the inhibition is 73.9% (active).

Turning to `C[C@@H](C(=O)Nc1ccc2c(c1)OCCO2)n1c(=O)[nH]c2ccccc2c1=O`, the inhibition is -4.84%.
